The campaign covered roughly 5,500 compounds. About 2,000 (36%) were called active. Roughly 18% stayed inconclusive and do not appear here. Rule as the data show it: active = normalized growth mostly below about 0.91 (no sharp cut-off); inconclusive = no clear call, values can overlap the other calls; inactive = mostly above about 0.92. This is one part of the list.
Test: chemical genetic growth profiling, strain panel (AID 1159580);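 also: tested at 20 µM; growth read once vehicle control cultures reached saturation at 30 °C; 1 = growth at the plate median or of vehicle wells; lower values mean less growth of the strain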
Conditions: S. cerevisiae deletion strains, growth OD

Measured: normalized growth

O=C1NC(c2cccc([N+](=O)[O-])c2)=CCN1c1ccccc1O
inactive: locus YAL013W, strain DEP1, hits give low values 0.998 | locus YAL040C, strain CLN3, hits give low values 0.994 | locus YCL061C, strain MRC1 (second series), hits give low values 1.01 | locus YDR363W, strain ESC2, hits give low values 1.01 | locus YER002W, strain NOP16, hits give low values 1 | locus YGR078C, strain PAC10, hits give low values 1.02 | locus YJR075W, strain HOC1, hits give low values 1.01 | locus YMR263W, strain SAP30, hits give low values 1 | locus YMR307W, strain GAS1, hits give low values 1 | locus YNL153C, strain GIM3, hits give low values 1.05 | locus YNL175C, strain NOP13, hits give low values 1 | locus YNL197C, strain WHI3, hits give low values 1.01 | locus YNL224C, strain SQS1, hits give low values 0.995 | locus YNL322C, strain KRE1, hits give low values 0.998 | locus YOR083W, strain WHI5 (second series), hits give low values 1.01

— PubChem BioAssay AID1159580 (chemical genetic matrix, 2015)
